Compound activity: PubChem, several laboratories
TIM10 inh = TIM10 yeast growth inhibition | inhibition, % at 10 µM | S. cerevisiae TIM10 strain growth, BacTiter-Glo luminescence, 24 h | 330,000 tested, 1.4% active;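 active = inhibition of 40% or more at the single tested concentration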;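 also: wild-type TIM10 isogenic control strain grown at permissive 25 °C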
tim10-1 inh = tim10-1 yeast growth inhibition. S. cerevisiae tim10-1 ts strain growth, BacTiter-Glo, 24 h. inhibition, % at 20 µM. 330,000 tested, 2.2% active;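 active = inhibition of at least 40%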;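 also: mutant grown at 25 °C; 0% = DMSO wells with yeast and 100% = wells holding no yeast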
SKKanGAS inh = blocks kanamycin growth of S. pyogenes SKKanGAS strain | BacTiter-Glo, 6 h | inhibition, % at 7.5 µM | 300,000 tested, 1.3% active;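 active = mean replicate score, as percent of positive control median, at least 50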;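 also: strain carries kanamycin resistance gene driven by streptokinase promoter and grows in 40 µg/ml kanamycin; loss of luminescence reflects streptokinase promoter inhibition or plain growth inhibition; 0% = median of DMSO wells and 100% = positive control at its reference dose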
tim23-1 inh = inhibits growth of tim23-1 mutant yeast. S. cerevisiae tim23-1 growth, BacTiter-Glo luminescence, 24 h. inhibition, % at 20 µM. 330,000 tested, 1.3% active. AID 463212;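 active = growth inhibition of the mutant yeast at or above 50%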;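 also: temperature-sensitive mutant grown at 25 °C; plate controls were DMSO-treated mutant yeast for no effect and medium wells lacking yeast for full effect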
NLRP3 yeast inh = blocks the NALP3 inflammasome reconstituted in yeast; Yeast reconstituted NLRP3/ASC/caspase-1, beta-gal luminescence, 24 h; AID 2825; inhibition, % at 10 µM; 330,000 tested, 0.39% active;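 active = inhibition of 50% or more; inactive = inhibition below 50%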;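 also: plate controls were induced DMSO wells for no effect and uninduced yeast grown without galactose for full effect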
tim10-1 confirm = confirmation of tim10-1 mutant yeast growth inhibitors; shares compounds with tim10-1 inh; S. cerevisiae tim10-1 ts strain growth, BacTiter-Glo, 24 h; inhibition, % at 20 µM; 7,400 tested, 56% active;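 active = inhibition of yeast growth at or above a set limit in either of two repeat tests at 20 µM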;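 also: tim10-1 mutant grown at permissive 25 °C to find synthetic lethal compounds; 0% = DMSO yeast wells and 100% = medium wells without yeast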
TIM10 conf = TIM10 yeast growth inhibition, confirmed. 4,600 tested, 63% active. shares compounds with TIM10 inh. S. cerevisiae tim10 strain growth, BacTiter-Glo luminescence, 24 h. inhibition, % at 10 µM;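 active = inhibition of yeast growth at or above a set limit in either of two replicates at 10 µM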;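 also: this counterscreen used the strain with wild-type TIM10; 0% = yeast with DMSO and 100% = medium wells lacking yeast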
tim23-1 conf = tim23-1 yeast growth inhibition, confirmed; 4,400 tested, 83% active; inhibition, % at 20 µM; shares compounds with tim23-1 inh; S. cerevisiae tim23-1 growth, BacTiter-Glo luminescence, 24 h;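 active = inhibition above about 39% in either of two replicate wells at 20 µM, limit read from the data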;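 also: temperature-sensitive tim23-1 mutant grown at 25 °C; 0% = DMSO wells with yeast and 100% = medium wells without yeast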
An asterisk follows results filed as active; . = not tested or not shown. Sampled rows, rich in hits. Any-hit rate of the full collection: about 4.6%.

SMILES	TIM10 inh	tim10-1 inh	SKKanGAS inh	tim23-1 inh	NLRP3 yeast inh	tim10-1 confirm	TIM10 conf	tim23-1 conf
CN1CCN(C2=C(Cl)C(=O)C(c3cnc(N4CCCCC4)s3)=C(Cl)C2=O)CC1	45.4*	72.1*	13.2	24.8	15.4	60.0*	44.5*	.
CCN(CC)c1ccc2c(c1)oc(=O)c1c(Cl)cc(=O)oc12	88.8*	77.7*	14.4	73.4*	6.4	82.0*	61.0*	81.2*
CCOc1cccc(C(=O)NC(=S)NCc2cccnc2)c1	5.2	13.3	20.5	25.4	10.7	.	.	.
O=C(/C=C1\NC2(CCCC2)Cc2ccccc21)C(=O)N/N=C/c1ccc(O)c(O)c1	3.7	6.9	15.2	19.5	13.5	.	.	.
Brc1ccccc1/C=N/Nc1ccc2ccccc2n1	29.2	32.6	-10.0	26.2	15.4	.	.	.
O=[N+]([O-])c1ccc(N2CCc3ccccc3C2)nc1	34.5	66.3*	-1.6	62.8*	33.8	64.4*	.	9.9
CCOc1ccc(NC(=O)CN(C)Cc2ccc3c(c2)OCO3)cc1S(=O)(=O)N1CCCC1	10.0	20.4	.	26.0	13.2	.	.	.
NC(=O)N=Nc1c(O)n(Cc2ccccc2)c2ccc(Br)cc12	-10.0	-11.6	2.7	24.8	14.3	.	.	.
Cc1nn(-c2ccccc2)c2sc(C(=O)O)cc12	-2.2	-0.8	-6.2	-3.7	-2.1	.	.	.
O=C(N/N=C/c1coc2ccc(Cl)cc2c1=O)c1ccc(O)cc1	31.0	49.5*	2.2	84.3*	2.5	-1.0	.	48.8*
O=C(N/N=C/c1ccc([N+](=O)[O-])o1)c1cn2ccc3ccccc3c2n1	59.6*	59.4*	5.1	73.7*	11.7	72.2*	78.3*	22.4
CCOc1ccccc1CNC(=O)CCNS(=O)(=O)c1ccc2[nH]c(=O)oc2c1	-0.7	12.4	0.0	17.3	14.6	.	.	.
CN1/C(=C\C(=O)Nc2ccc(F)cc2)C(C)(C)c2ccccc21	47.6*	45.4*	7.4	67.9*	5.3	48.8*	-20.6	71.6*
COc1ccccc1N1CCN(c2cc(N3CCCC3)nc(C)n2)CC1	7.4	14.9	3.4	19.7	11.5	.	.	.
COc1ccccc1CNC(=O)Nc1cccs1	27.5	21.8	8.2	17.5	13.5	.	.	.
NC(=S)NN=C(Cc1ccccc1)Cc1ccccc1	35.4	26.1	2.9	49.1	24.7	.	.	.
CC(NC(=O)c1cccc(S(=O)(=O)N2CCCCCC2)c1)c1ccccc1 (configuration not stated)	-4.4	18.0	.	23.9	0.0	.	.	.
Cc1cc(C(=O)O/N=C(\N)c2ccc(C(C)(C)C)cc2)no1	60.9*	46.9*	4.4	69.6*	8.5	58.0*	45.3*	78.0*
CNC(=S)Nc1ccc(C23CC4CC(CC(C4)C2)C3)cc1	50.2*	61.8*	-12.8	62.8*	36.5	47.8*	39.4*	78.8*
Cc1ccc(NC(=O)CSc2nnc(N)s2)cc1S(=O)(=O)N1CCOCC1	-2.8	1.1	-1.2	8.5	20.7	.	.	.
Cc1cc(C)c2sc(NC(=O)C3=COCCO3)nc2c1	42.7*	44.9*	-5.9	53.1*	22.3	35.2*	30.6	40.1*
Fc1ccccc1NC(=S)NCc1ccccc1	12.9	16.7	7.9	9.8	2.3	.	.	.
O=S(=O)(c1cccs1)N1CCN(c2ccnc3cc(Cl)ccc23)CC1	23.4	45.4*	2.3	51.3*	19.1	35.2*	.	44.3*
COc1ccccc1-c1nnc(NC(=O)c2ccc(S(=O)(=O)N(C)C)cc2)o1	4.6	13.1	30.6	-0.4	3.3	.	.	.
CC1(C)CC(=O)C=C(NC2=CC3OC(c4ccccc4)OCC3OC2=O)C1 (configuration not stated)	59.3*	68.3*	-2.3	59.5*	5.2	58.0*	-1.0	56.0*
CCOC(=O)C1CCN(C(=O)Cc2ccccc2OC)CC1	-6.3	-19.5	-4.7	-5.0	11.6	.	.	.
CCc1sc(C(=O)Nc2cccnc2)cc1Br	6.3	30.7	11.5	43.4	43.5	.	.	.
